# High-throughput results: PubChem, National Center for Advancing Translational Sciences (NCATS)
# ALOX12 inh – Primary qHTS assay for inhibitors of human arachidonate 12S-lipoxygenase (ALOX12): Round 2 | AID 1671190, 2021 | Potency, µM (highest dose often 108 µM), for inactives: at the highest dose activity change, negative = inhibition, hits mostly inhibitors | purified 12hLO, xylenol orange hydroperoxide absorbance | 1.1% of 580,000 active; note: % is set by controls: 0 for no effect and ±100 for the full control effect
# Target sequence (P18054 whole entry, looked up): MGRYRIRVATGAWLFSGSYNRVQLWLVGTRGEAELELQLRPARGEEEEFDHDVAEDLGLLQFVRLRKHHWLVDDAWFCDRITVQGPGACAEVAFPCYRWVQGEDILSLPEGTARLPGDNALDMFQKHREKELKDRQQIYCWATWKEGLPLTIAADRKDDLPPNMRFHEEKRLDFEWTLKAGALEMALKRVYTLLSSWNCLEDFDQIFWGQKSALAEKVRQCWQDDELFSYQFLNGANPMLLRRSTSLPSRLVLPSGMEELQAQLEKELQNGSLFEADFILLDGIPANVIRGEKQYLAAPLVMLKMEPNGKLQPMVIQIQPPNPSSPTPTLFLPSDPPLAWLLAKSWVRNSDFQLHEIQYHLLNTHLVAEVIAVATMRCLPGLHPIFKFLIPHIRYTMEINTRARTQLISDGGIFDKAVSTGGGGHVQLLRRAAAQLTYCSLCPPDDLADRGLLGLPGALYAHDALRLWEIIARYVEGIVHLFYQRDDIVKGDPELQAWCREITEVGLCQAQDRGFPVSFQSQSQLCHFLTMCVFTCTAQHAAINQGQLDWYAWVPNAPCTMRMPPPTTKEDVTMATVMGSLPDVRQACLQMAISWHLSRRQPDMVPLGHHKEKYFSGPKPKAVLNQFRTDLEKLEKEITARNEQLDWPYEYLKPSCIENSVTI
#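 Purified human 12hLO at 150 nM in 25 mM Hepes, 0.01% Triton X-100, pH 7.0, preincubated 15 min at room temperature with compound. Reaction started with 40 uM arachidonic acid, 30 min at room temperature. Hydroperoxide measured by Fe-xylenol orange, 573/405 nm absorbance ratio.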
# JMJD2A Tudor – qHTS Assay for Inhibitors of JMJD2A-Tudor Domain | AlphaScreen JMJD2A-Tudor / H3K4me3 peptide binding | Lysine-specific demethylase 4A (Homo sapiens), O75164 | 4.4% of 390,000 active | Potency, µM (top dose mostly 114 µM), for the others: at the top dose activity change, negative = inhibition, usual class: inhibitors; note: % is set by controls: 0 for no effect and ±100 for the full control effect; nearly all actives have a fitted effect of over 50% in size
# HP1b chromo inh – HTS for Inhibitors of HP1-beta Chromodomain Interactions with Methylated Histone Tails; AlphaScreen HP1-beta / biotin-H3K9me3 peptide binding; Potency, µM (top dose mostly 114 µM), for inactives: top-dose activity change, negative = inhibition, usual class: inhibitors; 0.56% of 390,000 active; note: nearly all actives have a fitted effect of over 70% in size
#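 AlphaScreen: HP1-beta (50 nM) preformed 30 min with biotin-H3(1-18)K9me3 peptide (50 nM) in PBS pH 7.4, 0.01% Tween-20. Compound added for 30 min at RT, then streptavidin donor/nickel chelate acceptor beads (10 ug/mL) for 30 min.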
# Sfp inh – qHTS Assay for Inhibitors of Bacillus subtilis Sfp phosphopantetheinyl transferase (PPTase) | 4'-phosphopantetheinyl transferase ffp (Bacillus subtilis), Q9F4F7 | Biochemical Sfp PPTase activity, qHTS | Potency, µM, inactives show largest response in the series, negative = inhibition, usual class: inhibitors | 3.5% of 310,000 active;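 note: the enzyme is Sfp with the accession as filed and its product quenches rhodamine fluorescence; 0% = enzyme reaction without inhibitor and -100% = no enzyme wells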
#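 After 15 min at room temperature with compound, 15 nM Sfp received 5 uM rhodamine-CoA plus 12.5 uM BHQ-2-ybbR (50 mM Hepes pH 7.6, 10 mM MgCl2). Rate came from the fluorescence difference over 30 min, ex 525/em 598 nm.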
# G9a inh – qHTS Assay for Inhibitors of Histone Lysine Methyltransferase G9a; Potency, µM (titrated, usually from 102 µM), without a hit: at the top dose activity, negative = inhibition, usual class: inhibitors; G9a H3K9 monomethylation, AlphaScreen, 2 h; 8.8% of 350,000 active; Histone-lysine N-methyltransferase EHMT2 (Homo sapiens), Q96KQ7; note: % is set by controls: 0 for no effect and ±100 for the full control effect; nearly all actives have a fitted effect of over 75% in size
#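 G9a (20 nM) preincubated 15 min RT with compounds, then 500 nM biotinylated H3K9 peptide and 20 uM SAM added; 2 h RT reaction. Monomethyl-H3K9 product detected by AlphaScreen with anti-H3K9me1 antibody, streptavidin donor and anti-rabbit IgG acceptor beads.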
# BAZ2B block – qHTS Assay for Inhibitors of BAZ2B; AlphaScreen BAZ2B-H3K14Ac peptide displacement; Potency, µM (top dose mostly 114 µM), for the others: at the top dose activity change, negative = inhibition, most hits filed as inhibitors; 4.4% of 360,000 active; note: % is set by controls: 0 for no effect and ±100 for the full control effect; nearly all actives have a fitted effect of over 60% in size
#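 BAZ2B (50 nM) with biotin-H3(5-23)K14Ac peptide (50 nM) in PBS pH 7.4, 0.01% Tween-20, preformed 30 min, then compound 30 min at room temperature; top concentration 110uM. AlphaScreen streptavidin donor/nickel chelate acceptor beads (10 ug/mL final), 20 min dark, signal read.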
# * hit, by the source's call; i = inactive; ? = inconclusive; nt = not tested or not shown; ! = repeats disagree; [ ] = another dose, or the depositor's remark. Sampled rows, rich in hits. Any-hit rate of the full collection: about 8.7%. Calls come from the whole dose curve; as a rule, active = well fitted curve in the direction sought with a large enough effect; inconclusive = small, poorly fitted or top-dose-only effect, or another doubt; inactive = no such curve, though single readings can be large; an effect the other way counts as inactive or inconclusive. Potency is the fitted concentration of half-maximal effect.
SMILES,ALOX12 inh,JMJD2A Tudor,HP1b chromo inh,Sfp inh,G9a inh,BAZ2B block
CCOc1ccccc1N1CCN(C(=O)NC2CCCCC2)CC1,i,-7%,16%,8%,14%,-25%
CN(CCC1CCOCC1)C(=O)CC1C(=O)NCCN1Cc1c(F)cccc1Cl (centres undefined),?,-9%,29%,14%,40µM*,-19%
O=S(=O)(O)c1cc(O)c2ccc(Nc3ccccc3)cc2c1,18µM*,2.8µM*,?,nt,nt,nt
CCCCCCSc1cc(-c2nc3cnccn3c2NCCCC)ccc1OC,nt,?,74%,nt,nt,nt
COc1ccc(-n2cnnc2SCC(=O)c2ccc(S(=O)(=O)N3CCOCC3)cc2)cc1,-1%,-9%,19%,56µM*,-93%,-7%
COc1ccccc1OCCn1ccnc1,?,3.5µM*,?,-30%,nt,?
Cc1ccccc1-n1c(SCC(=O)NC(C)c2cc3ccccc3o2)nnc1N1CCOCC1 (centres undefined),-1%,nt,nt,nt,nt,nt
COc1ncccc1CNC[C@H]1O[C@@H]2C[C@@H](CC(=O)N3CCC(F)(F)C3)O[C@@H]2[C@@H]1O,-24%[176 µM],nt,nt,nt,nt,nt
CC(=O)Nc1ccc(S(=O)(=O)N2CCN3CCCC3C2)cc1 (centres undefined),-9%,-1%,30%,19%,79µM*,-9%
CCn1ncc(N2CCCC(CC(=O)Nc3ccc(C)c(F)c3)C2)cc1=O (centres undefined),-3%,nt,nt,nt,nt,nt
O=C1OC2(c3ccccc31)c1cc(I)c(O)c(I)c1Oc1c2cc(I)c(O)c1I,1.6µM*,nt,nt,14µM*,?,10µM*
CC[C@H]1CN(S(=O)(=O)c2c(C)noc2C)CC[C@H]1CC(=O)NCc1ccc(F)cc1,27%,nt,nt,nt,nt,nt
COc1cc(CN(C(=O)COc2ccccc2C)c2ccccn2)cc(OC)c1OC,11%,nt,nt,nt,nt,nt
O=C(Nc1nc2ccccc2n1CCN1CCOCC1)c1ccc(Cl)cc1,1%,-14%,9%,21%,nt,-4%
COCCn1ccc2ccc(C(=O)NC3CCCc4c3[nH]c3ccccc43)cc21 (centres undefined),40µM*,nt,nt,nt,nt,nt
Cc1cc(N2CCN(C)CC2)nc(=S)[nH]1,2%,-9%,54%,50µM*,40µM*,-30%
Oc1ccccc1-c1n[nH]c(=S)n1Cc1ccccc1,?,20µM*,12%,9%,2.8µM*,?
Cc1noc(C)c1CNCC1(COc2cccnc2)C[C@@H](O)[C@@H](O)C1 (some centres undefined),13µM*,nt,nt,nt,nt,nt
COCC(=O)N[C@@H]1CN(S(C)(=O)=O)C[C@H]1CN(C)C,48%,nt,nt,nt,nt,nt
CC(=O)N1CCN(c2ncnc3c2CN(c2ccccc2C)C(=O)CN3C)CC1,11%,nt,nt,nt,nt,nt
C/C(=N\O)c1ccc(C(C)C)cc1,16%,nt,nt,nt,nt,nt
COc1cccc(CNC(=O)CC2C(=O)NCCN2CC(C)C)c1OC (centres undefined),30%,nt,nt,nt,nt,nt
OCC1OC(n2cnc3c(=S)nc[nH]c32)C(O)C1O (centres undefined),nt,20µM*,?,3.5µM*,16µM*,nt
CCN(CC)S(=O)(=O)c1cccc(N=Nc2sc(N)nc2C)c1,3%,35µM*,?,-2%,40µM*,11µM*
Cc1ccc(-c2ncc(C(=O)NCC3CCCCC3)c(-c3ccncc3)n2)cc1,39%,nt,nt,nt,nt,nt
SMILES,ALOX12 inh,JMJD2A Tudor,HP1b chromo inh,Sfp inh,G9a inh,BAZ2B block
Cc1cc(CN(C)C(=O)c2ccc(OC3CCN(Cc4ccccn4)CC3)cc2)on1,-5%,-15%,37%,3%,50µM*,-26%
COc1cc(-c2nn3c(-c4cc(-c5ccccc5)n[nH]4)nnc3s2)cc(OC)c1OC,nt,-23%[57.1 µM],1%[57 µM],nt,nt,nt
O=C(O)CN1C(=O)/C(=C\c2ccccc2OCc2ccc(Cl)cc2Cl)SC1=S,-42%,56µM*,-13%,?,32µM*,?
CC(=O)C1=C(c2ccccc2)NC(=S)NC1c1cc(Cl)c(OC(C)C)c(Cl)c1 (centres undefined),28µM*,-17%,?,6%,-8%[59 µM],-33%
CCc1ccccc1NNC(=O)c1snnc1C,-99%,-7%,12%,?,2.8µM*,-12%
CCC(C)c1ccc(O)c(NC(=O)c2cccnc2)c1 (centres undefined),0%,-5%,53%,3%,50µM*,-2%
Cc1nn(C(=O)C2CC2)c(C)c1Sc1ccc(Cl)cc1,197%,133%,154%,0%,44%[59 µM],87%
O=C(O)c1ccccc1C(=O)c1ccc(Sc2ccc(Cl)cc2)c([N+](=O)[O-])c1,164%,-23%,-5%,14%,nt,?
CC1(C)CC(=O)/C(=N/Nc2ccc(Cl)cc2)CO1,?,?,14%,17%,-29%,?
CN(C)Cc1cc(O)c(CN(C)C)cc1O,?,0.79µM*,?,25µM*,1.4µM*,22µM*
Fc1ccccc1CSc1nc2ccccc2[nH]1,0%,-8%[11.4 µM],-11%,4%,50µM*,-5%
COC(=O)c1cc(S(=O)(=O)N2CCN(Cc3ccccc3)CC2)c[nH]1,2%,-8%,30%,15%,-9%[59 µM],-23%
Cc1nccn1CCCNC(=O)CC1C(=O)NCCN1Cc1ccccc1C(F)(F)F (centres undefined),-5%,-20%,47%,22%,?,-8%
COc1ccc(N2CCN(CCCNC(=O)c3cc(Nc4ccc(OC)cc4OC)nc4ccccc34)CC2)cc1,?,25µM*,?,nt,13µM*,16µM*
COCCc1nncn1C1CCN(S(=O)(=O)c2cccc(F)c2)CC1,20%,nt,nt,nt,nt,nt
Cc1ccccc1C(=O)N1CCN(Cc2cccc3cccnc23)CC1,7%,nt,nt,nt,nt,nt
Cc1oc(-c2ccccc2)cc1C(=O)NC(Cc1c[nH]c2ccccc12)C(=O)O (centres undefined),?,?,-4%,40µM*,?,-39%
O=C(O)C1CCCCC1C(=O)Nc1ccc(S(=O)(=O)N2CCOCC2)cc1 (centres undefined),39%,56µM*,-16%[57 µM],nt,nt,nt
Cc1cccc(-c2nc(CNC(=O)c3ccco3)cs2)c1,33%,-9%,37%,-4%,50µM*,-14%
COC(=O)c1cc2oc(C)cc2n1Cc1cccc(Cl)c1,10%,17%,18%,nt,14µM*,-39%
